# Measurements taken from PubChem BioAssay (Tox21).
# Where “and” joins values, the source holds several entries; their conditions need not be identical. Equal entries are not always repeated. Inconclusive results are not listed. A call without a number means that no potency is given here. Some structures have more than one record in an assay (separate samples or runs), and their calls can disagree. Calls of active or inactive are those of the source. Unless noted, the call rests on the fitted dose curve.
# Legend:
# [1] = qHTS assay to identify small molecule agonists of the sonic hedgehog signaling (Shh) pathway (AID 1259368);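 further: NIH/3T3-derived 3T3Gli1-Luc cells carrying a stable Gli1-driven firefly luciferase reporter; series mostly up to about 92 µM; nearly all actives have a fitted effect of over 15% in size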
# How it was run: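 Cells of a mouse NIH/3T3 clone stably expressing luciferase under the Gli1 transcriptional response element are exposed to test chemicals for 24 hr at 37 C. Pathway activation is detected as a rise in luminescence.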
# [2] = qHTS assay to identify small molecule antagonists of the sonic hedgehog signaling (Shh) pathway (AID 1259369); further: nearly all actives have a fitted effect of over 45% in size; further: potency means the concentration at half of the fitted maximal effect
# How it was run: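 Cells are plated and held 4hr at 37 C, compounds (DMSO) are pinned in, conditioned medium is added to stimulate the pathway, and after 24hr luciferase reagent is added for 30min before luminescence is read.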
# [3] = qHTS assay to identify small molecule agonists of the androgen receptor (AR) signaling pathway in the presence of an antagonist - cell viability counter screen (AID 1259379; active means well fitted curve in the direction sought with a large enough effect in the repeat runs; an effect the other way counts as inactive or inconclusive; further: nearly all actives have a fitted effect of over 25% in size; further: potency means the concentration at half of the fitted maximal effect)
# How it was run: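 Cytotoxicity is assessed by CellTiter-Fluor in MDA-kb2 cells carrying an MMTV-driven luciferase reporter. Cells receive 3.0uM nilutamide plus compounds at 15 concentrations and incubate 16 hr at 37C without CO2 before fluorescence reading.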
# [4] = qHTS assay to identify small molecule agonists of the estrogen receptor beta (ER-beta) signaling pathway - cell viability counter screen (AID 1259380; active means well fitted curve in the direction sought with a large enough effect in the repeat runs; an effect the other way counts as inactive or inconclusive; further: nearly all actives have a fitted effect of over 30% in size; further: potency means the concentration at half of the fitted maximal effect)
# How it was run: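 Cytotoxicity is measured in parallel with the reporter screen: after 16 hr compound exposure at 37C and a 2 hr LiveBLAzer step, CellTiter-Glo is added to the same ER-beta-UAS-bla HEK293T wells and luminescence read after 30 min.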
# [5] = molecular target: Estrogen receptor (Homo sapiens) (UniProt P03372); experiment: qHTS assay to identify small molecule agonists of the estrogen receptor alpha (ER-alpha) signaling pathway in the presence of an antagonist (AID 1259383); further: nearly all actives have a fitted effect of over 15% in size; further: potency means the concentration at half of the fitted maximal effect; on activation: top concentration of the series differs between compounds
# Chain of Estrogen receptor (Homo sapiens) (P03372 whole entry, looked up): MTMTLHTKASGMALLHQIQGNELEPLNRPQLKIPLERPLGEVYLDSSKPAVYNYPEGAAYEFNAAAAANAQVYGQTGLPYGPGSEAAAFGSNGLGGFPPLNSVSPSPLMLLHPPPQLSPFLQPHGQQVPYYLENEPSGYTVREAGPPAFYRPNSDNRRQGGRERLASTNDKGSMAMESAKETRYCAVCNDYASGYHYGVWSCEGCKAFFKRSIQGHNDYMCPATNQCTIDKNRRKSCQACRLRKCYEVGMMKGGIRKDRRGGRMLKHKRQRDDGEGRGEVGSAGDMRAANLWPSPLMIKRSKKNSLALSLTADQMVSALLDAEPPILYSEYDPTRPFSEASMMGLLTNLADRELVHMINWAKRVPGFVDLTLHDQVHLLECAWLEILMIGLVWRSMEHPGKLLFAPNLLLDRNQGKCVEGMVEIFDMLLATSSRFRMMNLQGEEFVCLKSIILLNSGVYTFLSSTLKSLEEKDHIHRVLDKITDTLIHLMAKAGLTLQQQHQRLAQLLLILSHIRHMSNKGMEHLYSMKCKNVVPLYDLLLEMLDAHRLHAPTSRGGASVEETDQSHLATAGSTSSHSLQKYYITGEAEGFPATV
# How it was run: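 Agonist-mode confirmation in the presence of the ER antagonist ICI-182,780 at 10.0nM final. Breast-derived VM7Luc4E2 reporter cells were exposed to compounds for 22hr, and ERE-driven luciferase was quantified by luminescence.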
# [6] = qHTS assay to identify small molecule agonists or antagonists of the thyroid stimulating hormone receptor (TSHR) signaling pathway - wild type cell line counter screen (AID 1259384)
# How it was run: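 Wild-type Hek293 cells, 800/well, 18 h at 37C, then compound with Ro20-1724 for 30 min RT. cAMP by HTRF (cAMP-d2/anti-cAMP cryptate), 1 h RT, fluorescence read. 15 concentrations, triplicates.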
# [7] = molecular target: Androgen receptor (Homo sapiens) (UniProt P10275); experiment: qHTS assay to identify small molecule agonists of the androgen receptor (AR) signaling pathway in the presence of an antagonist (AID 1259381); further: nearly all actives have a fitted effect of over 15% in size; further: potency means the concentration at half of the fitted maximal effect
# Chain of Androgen receptor (Homo sapiens) (P10275 whole entry, looked up): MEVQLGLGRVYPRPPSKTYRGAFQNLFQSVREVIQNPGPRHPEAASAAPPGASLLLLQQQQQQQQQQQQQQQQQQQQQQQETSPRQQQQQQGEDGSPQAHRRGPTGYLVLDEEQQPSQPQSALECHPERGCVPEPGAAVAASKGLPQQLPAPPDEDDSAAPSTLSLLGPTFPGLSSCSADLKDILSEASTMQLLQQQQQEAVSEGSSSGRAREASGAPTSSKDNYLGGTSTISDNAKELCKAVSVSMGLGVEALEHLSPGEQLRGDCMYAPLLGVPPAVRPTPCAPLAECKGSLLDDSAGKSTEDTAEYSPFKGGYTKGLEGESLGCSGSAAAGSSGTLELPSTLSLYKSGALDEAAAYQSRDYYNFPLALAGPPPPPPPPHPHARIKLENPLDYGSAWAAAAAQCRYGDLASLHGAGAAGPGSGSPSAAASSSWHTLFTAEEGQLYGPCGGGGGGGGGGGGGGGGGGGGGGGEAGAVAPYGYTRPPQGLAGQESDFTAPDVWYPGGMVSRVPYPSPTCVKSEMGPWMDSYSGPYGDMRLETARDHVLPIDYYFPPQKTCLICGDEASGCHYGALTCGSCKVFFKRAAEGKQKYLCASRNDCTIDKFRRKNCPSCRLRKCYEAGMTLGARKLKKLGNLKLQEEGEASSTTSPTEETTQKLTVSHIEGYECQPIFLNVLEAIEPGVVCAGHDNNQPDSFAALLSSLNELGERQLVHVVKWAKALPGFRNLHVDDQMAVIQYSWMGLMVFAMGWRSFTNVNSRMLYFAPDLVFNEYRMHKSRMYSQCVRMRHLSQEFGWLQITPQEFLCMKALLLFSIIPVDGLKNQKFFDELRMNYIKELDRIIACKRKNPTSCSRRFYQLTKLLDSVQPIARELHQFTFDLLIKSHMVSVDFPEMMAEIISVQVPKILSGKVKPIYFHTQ
# How it was run: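 Agonist-mode confirmation screen: human MDA-kb2 cells stably expressing luciferase under an MMTV promoter bearing AR and GR response elements, co-treated with 3.0uM nilutamide (final). Luminescence measured after 16hr compound incubation.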
# [8] = qHTS assay to identify small molecule antagonists of the estrogen receptor beta (ER-beta) signaling pathway - cell viability counter screen (AID 1259382; active means well fitted curve in the direction sought with a large enough effect in the repeat runs; an effect the other way counts as inactive or inconclusive; further: nearly all actives have a fitted effect of over 55% in size; further: potency means the concentration at half of the fitted maximal effect)
# How it was run: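 Cytotoxicity counter screen multiplexed with the beta-lactamase antagonist assay: GripTite HEK293T ER-beta-bla cells were treated 16 hr with test chemicals in the presence of 1nM 17-beta-estradiol, and viability was measured by CellTiter-Glo.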
# [9] = molecular target: Estrogen receptor beta (Homo sapiens) (UniProt Q92731); experiment: qHTS assay to identify small molecule antagonists of the estrogen receptor beta (ER-beta) signaling pathway (AID 1259378; active means well fitted inhibition curve with a large enough effect in the signal ratio in the repeat runs, not every such curve was filed as active; the % refers to the signal ratio; further: potency means the concentration at half of the fitted maximal effect)
# Chain of Estrogen receptor beta (Homo sapiens) (Q92731 whole entry, looked up): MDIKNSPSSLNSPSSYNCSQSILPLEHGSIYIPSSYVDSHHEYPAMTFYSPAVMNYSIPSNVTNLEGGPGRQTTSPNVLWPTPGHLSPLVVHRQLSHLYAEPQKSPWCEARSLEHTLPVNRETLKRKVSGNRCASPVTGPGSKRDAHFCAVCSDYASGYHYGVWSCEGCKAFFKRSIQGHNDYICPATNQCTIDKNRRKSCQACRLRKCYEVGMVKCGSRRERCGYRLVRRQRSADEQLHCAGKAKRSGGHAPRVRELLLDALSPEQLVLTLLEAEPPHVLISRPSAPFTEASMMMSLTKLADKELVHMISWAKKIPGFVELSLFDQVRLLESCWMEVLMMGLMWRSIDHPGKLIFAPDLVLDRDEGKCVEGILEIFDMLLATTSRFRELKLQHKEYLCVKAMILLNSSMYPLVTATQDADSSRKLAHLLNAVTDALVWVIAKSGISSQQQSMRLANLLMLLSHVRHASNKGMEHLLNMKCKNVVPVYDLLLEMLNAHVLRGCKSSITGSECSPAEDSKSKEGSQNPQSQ
# How it was run: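 ER-beta-UAS-bla HEK293T cells in 2% charcoal-stripped FBS medium treated with compound plus 1nM final 17-beta-estradiol for 16 hr at 37C. Beta-lactamase reporter read by FRET substrate fluorescence after 2 hours at room temperature.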
# [10] = molecular target: Estrogen receptor beta (Homo sapiens) (UniProt Q92731); experiment: qHTS assay to identify small molecule agonists of the estrogen receptor beta (ER-beta) signaling pathway (AID 1259377; active means well fitted activation curve with a large enough effect in the signal ratio in the repeat runs, not every such curve was filed as active; the % refers to the signal ratio; further: potency means the concentration at half of the fitted maximal effect)
# How it was run: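 A UAS-controlled beta-lactamase reporter in ER-beta-UAS-bla HEK293T cells reports receptor activation. Compounds act for 16 hr at 37C in 2% charcoal-stripped serum, and a FRET substrate is read by fluorescence after 2 hours.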
SMILES,Potency [1],Potency [2],Potency [3],Potency [4],Potency [5],outcome [6],Potency [7],Potency [8],Potency [9],Potency [10]
CNC(=O)Oc1cccc2c1OC(C)(C)O2,inactive,inactive,inactive,inactive,inactive,inactive,,,,
CCN(CC)C(=O)/C(Cl)=C(\C)OP(=O)(OC)OC,inactive,inactive,inactive,inactive,inactive,inactive,inactive,inactive,,
NNC(=S)NN,inactive,28.1 µM (active) and 24.3 µM (active),inactive,30.6 µM (active),inactive,inactive,,inactive,,
CNC(=O)N(C)c1nnc(C(C)(C)C)s1,inactive,inactive,inactive,inactive,inactive,inactive,,,inactive,
Cc1ccccc1[N+](=O)[O-],inactive,,inactive,inactive,inactive,inactive,,inactive,inactive,inactive
Cc1ccc(OP(=O)(Oc2ccc(C)cc2)Oc2ccc(C)cc2)cc1,inactive,inactive,inactive,68.5 µM (active),,inactive,,,,
CCc1cccc(CC)c1N(COC)C(=O)CCl,inactive,26.4 µM (active),inactive,,inactive,inactive,inactive,inactive,30.6 µM (active),
CCOC(=O)C(C)OC(=O)c1cc(Oc2ccc(C(F)(F)F)cc2Cl)ccc1[N+](=O)[O-] (stereo not given),inactive,inactive,inactive,inactive,inactive,inactive,,inactive,,
C=C(C)[C@H]1Cc2c(ccc3c2O[C@@H]2COc4cc(OC)c(OC)cc4[C@@H]2C3=O)O1,inactive,19.6 nM (active) and 5.45 µM (active) and inactive,55.2 nM (active) and 38.6 nM (active) and 47.3 nM (active),inactive,,inactive,inactive,inactive,,
CCCCCCOC(=O)c1ccccc1C(=O)OCCCCCC,inactive,inactive,inactive,inactive,inactive,inactive,,inactive,,
CCCCN(CCCC)N=O,inactive,inactive,inactive,inactive,inactive,inactive,,inactive,,
COC(=O)c1sccc1S(=O)(=O)NC(=O)Nc1nc(C)nc(OC)n1,inactive,inactive,inactive,inactive,inactive,inactive,,,inactive,
O=C(O)CC[N+](=O)[O-],inactive,inactive,inactive,inactive,,,inactive,,,
O=[N+]([O-])c1cccc2ccccc12,inactive,,inactive,inactive,inactive,inactive,,,inactive,inactive
C[C@]12CCC(=O)C[C@@H]1CC[C@@H]1[C@@H]2CC[C@]2(C)[C@@H](O)CC[C@@H]12,inactive,,67.8 µM (active) and inactive,13.5 µM (active) and 12.2 µM (active),,,,,,853 nM (active) and 546 nM (active)
CCCCCCCCC(=O)NCc1ccc(O)c(OC)c1,inactive,12.2 µM (active) and inactive,inactive,inactive,inactive,inactive,,inactive,,
N#CCCCl,inactive,inactive,inactive,inactive,,inactive,,,,
ClC1C(Cl)C(Cl)C(Cl)C(Cl)C1Cl (stereo not given),inactive,inactive,inactive,inactive and 27.3 µM (active) and 54.5 µM (active),,inactive,,,inactive,
c1ccc(P(c2ccccc2)c2ccccc2)cc1,inactive,inactive and 17.2 µM (active),inactive,inactive,inactive,inactive,,,inactive,
O=c1oc2ccccc2c(O)c1C(CC(O)c1ccc(-c2ccc(Br)cc2)cc1)c1ccccc1 (stereo not given),inactive,inactive,inactive,inactive,inactive,,,,23 µM (active),
COP(=O)(OC)OC,inactive,inactive,inactive,inactive,inactive,inactive,inactive,inactive,,
C#CCOS(=O)OC1CCCCC1Oc1ccc(C(C)(C)C)cc1 (stereo not given),inactive,687 nM (active) and 2.17 µM (active),5.45 µM (active),27.3 µM (active),inactive,inactive,,,5.45 µM (active) and 4.86 µM (active),
CC(C)c1ccc(CO)cc1,inactive,inactive,inactive,inactive,inactive,inactive,,inactive,,
S=C1NCCN1,inactive,inactive,inactive,inactive,,inactive,,inactive,,
Oc1cc(Cl)ccc1Oc1ccc(Cl)cc1Cl,inactive,,27.9 µM (active),39.5 µM (active),,,,41.8 µM (active),,inactive
CC(C)=CC1C(C(=O)OCc2coc(Cc3ccccc3)c2)C1(C)C (stereo not given),inactive,24.4 µM (active) and 30.6 µM (active),inactive,,inactive,inactive,,inactive,,
CCC(=O)O[C@H]1CC[C@H]2[C@@H]3CCC4=CC(=O)CC[C@]4(C)[C@H]3CC[C@]12C,inactive,,inactive,68.6 µM (active),7.7 µM (active) and 9.44 µM (active),inactive,48.6 nM (active) and 47.3 nM (active),61.1 µM (active) and inactive,,
CCCCCCCCOC(=O)c1ccccc1C(=O)OCCCCCCCC,inactive,,inactive,inactive,inactive,inactive,inactive,inactive,inactive,
CC(C)(c1cc(Cl)c(O)c(Cl)c1)c1cc(Cl)c(O)c(Cl)c1,inactive,,inactive,inactive,,inactive,,inactive,,
